Compound activity (PubChem)
Mot1-301 SUMO: blocks SUMOylation pathway, rescuing yeast Mot1-301 growth; S. cerevisiae Mot1-301 growth rescue, ATP luminescence, 38.5C; percent above DMSO median, 100 means doubled; growth rescue, % at 18.8 µM; 1% of 320,000 active; AID 2716;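 active means every valid replicate shows activation above 250% relative to neutral control wells; inactive means the rest, any valid replicate at or below 250%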;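 further: OY570 slx delta 5 strain wells were the positive control but not used for scaling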
A1 inh: inhibitors of the anti-apoptotic protein A1, read as caspase activation. caspase activation, % (test concentration not listed). AID 2462. 0.066% of 330,000 active. MEF A1-2A-BIM cells, Caspase-Glo 3/7 luminescence, 3 h; percent of clofoctol response, vehicle zero;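 active means over half of replicate activation scores above 10%, or exactly half above 10 with the replicate mean above 10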
aDG glyco up: increases alpha dystroglycan glycosylation. activation, % at 10 µM. Pro5-aDG cells, alpha-DG glycosylation AlphaScreen (IIH6); 0% Pro5, 100% B10-LARGE cell signal. AID 624168. 0.22% of 360,000 active;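 active means activation of at least 8% versus controls, or a plate z-score of at least 8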;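 further: Pro5 are CHO cells carrying HIG-tagged alpha-DG that lacks glycosylation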
ARNT-TACC3 inh: disrupts binding between human ARNT and TACC3; Q9Y6A5; AlphaScreen His-ARNT PAS-B/GST-TACC3 binding, luminescence; TACC3 fragment carries E629A point mutation; inhibition, % at 9.99 µM; 0.66% of 390,000 active;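 active means mean inhibition of replicates at least 50% and at least half of replicates each reaching 50%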;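 further: 0% = complete ARNT plus TACC3 wells and 100% = ARNT alone without TACC3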
AI-2 QS modul: modulates the Vibrio harveyi AI-2 quorum sensing system. Vibrio harveyi JMH597 AI-2 luminescence/OD600 ratio, 9 h; hits give low values; strain lacks LuxN and CqsS sensors; 0 = neutral-control median. AID 2094. 0.4% of 300,000 active. activity change, % at 7.5 µM; in the data active means activity change below about -75%, passing the limit was not always enough;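 further: luminescence divided by OD600 gain over 9 h not by final OD600 alone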
Mot1 SUMO dose: yeast SUMO pathway inhibition in dose response | shares compounds with Mot1-301 SUMO | growth activity, percent, % at 42 µM | S. cerevisiae Mot1-301 galactose growth, ATP luminescence, 24 h; -100 = growth of slx-deleted rescue strain | 2,300 tested, under 10 active;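 active means Signal drops as the depositor expects, and the fitted half-maximal dose is no more than ten times the top valid tested dose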;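 further: more negative values mean stronger growth rescue toward the control strain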
The depositor's hits bear a star; . = no result shown; + = active, no number; [ ] = remark or other dose. Hits are enriched below; roughly 1.8% of the tested compounds scored in any of these assays.

SMILES | Mot1-301 SUMO | A1 inh | aDG glyco up | ARNT-TACC3 inh | AI-2 QS modul | Mot1 SUMO dose
CCc1c(C)c(C#N)c2nc3ccccc3n2c1-n1nc(C)cc1C | 191 | 1 | 0 | -9 | 9 | .
COc1ccc2c(c1)[C@H]1[C@H](CO2)[C@H](c2ccccc2)[C@]2(C)C(=O)Nc3ccc(F)cc3C(=O)N12 | 904* | 0 | 0 | . | . | -1
Oc1c(C(c2ccccc2)N2CCN(Cc3ccccc3)CC2)sc2ncnn12 (stereo not given) | -15 | 1 | 0 | 0 | 25 | .
c1ccc2nc3c(nc2c1)OCC1CCCCN31 (stereo not given) | 360* | -3 | 0 | 6 | 17 | 0
CCC(CC)NC(=O)c1oc2ccccc2c1COc1ccccc1 | 518* | 0 | 0 | . | 0 | 0
CN1C(=O)c2cccc3c(Cl)ccc(c23)C1=O | 610* | 0 | 0 | -25 | 2 | 1
CCCN(C(=O)c1cc(S(=O)(=O)N2CCCCC2)ccc1Cl)C1CCS(=O)(=O)C1 (stereo not given) | -6 | 0 | 0 | -6 | 7 | .
Cc1ccc(NC(=O)CSCC(=O)Nc2ccccc2N2CCCC2)cc1 | 421* | 1 | 0 | -8 | 9 | 0
CN(C(=O)c1ccncc1)c1nnc(-c2cnccn2)s1 | 365* | 0 | 0 | -2 | 1 | 0
COc1cc(C(=O)Cc2nc3ccccc3n2C)cc(OC)c1OC | -3 | 0 | 0 | -13 | -8 | .
CO[C@@H]1CN(C)C(=O)c2ccc(NS(=O)(=O)c3ccccc3)cc2OC[C@@H](C)N(Cc2ccccn2)C[C@@H]1C | . | . | . | 17 | . | .
O=C(N[C@H]1CC[C@@H](CCn2cc(C3CCCCC3)nn2)O[C@@H]1CO)c1cccnc1 | . | . | . | -4 | . | .
COc1ccc(-n2nc(C(=O)NCC(=O)N3CCCC3)c3ccccc3c2=O)c(OC)c1 | + | 0 | 0 | 10 | 1 | 1
COc1ccccc1-c1nc2s/c(=C\c3cccs3)c(=O)n2n1 | -8 | 0 | 0 | 3 | 6 | .
COc1cccc(-n2c(Cc3cc(=O)[nH]c(=O)[nH]3)nnc2SCc2cccnc2)c1 | 511* | 2 | 0 | -4 | 13 | 0
Cc1ccc(-n2c3c(c(=O)[nH]c2=O)C(C(F)(F)F)(C(F)(F)F)NC(=O)N3)cc1 | -2 | 0 | 0 | -7 | 14 | .
O=C(NCc1ccccn1)Nc1cc(Cl)ccc1Cl | 2 | 1 | 0 | 18 | 16 | .
CCN(CC)CCCNC(=O)C1c2ccccc2C(=O)N(CCOC)C1c1ccc(F)cc1 (stereo not given) | 691* | 0 | 0 | 0 | 11 | 0[21 µM]
CCCCCC(=O)NNC(=S)NC(=O)c1cccc([N+](=O)[O-])c1 | -22 | -1 | 0 | 26 | -21 | .
c1ccc(-c2ccccc2-c2nc(-c3ccncc3)no2)cc1 | 6 | 1 | 1 | . | 10 | .
NC(=O)c1ccsc1NC(=O)CN1CCN(S(=O)(=O)c2ccccc2C(F)(F)F)CC1 | . | . | 0 | 4 | . | .
Cc1noc(C)c1S(=O)(=O)N(C)C[C@H]1Oc2ccc(NC(=O)CCCN(C)C)cc2CC(=O)N([C@H](C)CO)C[C@@H]1C | . | . | . | 1 | . | .
COc1ccc2c(Cl)c(C(=O)NN3CCN(C)CC3)sc2c1 | 587* | 0 | 0 | 4 | 31 | -1
O=C(CCCC(=O)OCC(Cl)=C(Cl)Cl)Nc1ccccc1F | -2 | 0 | 0 | -1 | 9 | .
COc1ccccc1N1CCN(CCN2C(=O)C3CCCCN3C2=O)CC1 (stereo not given) | 454* | 1 | 0 | -6 | 27 | 0
COC(=O)Cc1cc(=O)[nH]c(Nc2nc3ccccc3o2)n1 | . | -1 | 0 | 26 | 7 | .
CN(C)C(=O)CCN1CCOCC1 | 560* | 0 | 0 | -9 | 17 | -1
CO[C@@H]1CN(C)C(=O)c2cc(NS(=O)(=O)c3cccc(Cl)c3)ccc2OC[C@@H](C)N(C(=O)Cc2cccnc2)C[C@H]1C | . | . | . | 15 | . | .
